# Sampled rows, rich in hits. Any-hit rate of the full collection: about 2.2%.
# KLF5 inh – KLF5 expression inhibitors, primary screen, DLD-1 cells, luminescence; DLD-1 KLF5 promoter-luciferase reporter; inhibition, % at 5 µM; actives 0.23% (n = 290,000); AID 1700, 2009;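 active = inhibition above a per-plate limit of that plate's mean compound inhibition plus 3 SD, cut at about 60% in these data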;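 note: 0% = DMSO wells and 100% = LY294002 at 200 µM; higher means less KLF5 promoter-driven luciferase light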
# BaF3 parental – parental Ba/F3 cell viability inhibition, counter-screen for JAK2V617F inhibitor project, murine pro-B, CellTiter-Glo luminescence; inhibition, % at 5.6 µM; CellTiter-Glo ATP luminescence; actives 1.1% (n = 220,000);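 active = inhibition above a per-campaign cutoff, the mean inhibition of all tested compounds plus 3 SD, cut at about 27% in these data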;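 note: 0% = DMSO wells and 100% = JAK Inhibitor I control wells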
# APP transl inh – inhibitors of APP translation via 5'UTR reporter, primary screen, APP 5'UTR luciferase, SH-SY5Y cells. SH-SY5Y APP 5'UTR-luciferase reporter, luminescence. inhibition, % at 2 µM. actives 0.82% (n = 190,000). AID 1285, 2008;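 active = inhibition above a set limit, derived from the sample mean plus 3 SD, cut at about 45% in these data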
# aSyn UTR inh – MLPCN primary screen, SNCA 5' untranslated region. alpha-synuclein 5'UTR reporter, inhibitor activity. inhibition, % (tested at 7.5 µM). actives 0.82% (n = 300,000). AID 1813, 2009; in the data active = inhibition above about 60%;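 note: H4 neuroglioblastoma cells stably carrying SNCA 5'UTR luciferase fusion; 0% = DMSO wells and 100% = positive control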
# Ba/F3 V617F tox – reduced viability of JAK2V617F-dependent Ba/F3 cells, primary screen, JAK2V617F inhibitor project, cell-based, Ba/F3 EpoR-JAK2V617F, luminescence. AID 1446, 2008. ATP luminescence. actives 1.1% (n = 220,000). inhibition, % at 5.6 µM;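 active = inhibition above the campaign mean plus 3 SD over all tested compounds, cut at about 24% in these data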;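 note: cytokine-independent growth of Ba/F3 cells driven by EpoR plus mutant JAK2; 0% = DMSO-treated cells and 100% = JAK inhibitor I control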
# IEC-6 tox – cytotoxicity in IEC-6 intestinal epithelial cells, primary screen, cytotoxicity control for KLF5 inhibitor project, cell-based, luminescence; IEC-6 cytotoxicity, luminescence viability; inhibition, % at 5 µM; actives 0.78% (n = 290,000); AID 1825, 2009; in the data active = inhibition above about 22%;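 note: 0% = plate median of test compound wells and 100% = cytotoxic reference compound wells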
# BaF3 parental 2 – parental Ba/F3 cell viability inhibition, counter-screen for JAK2V617F inhibitor project, murine pro-B, CellTiter-Glo luminescence; shares compounds with Ba/F3 V617F tox; cells kept alive by added IL-3; inhibition, % at 5.6 µM; actives 31% (n = 580);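 active = cell growth inhibition above the hit limit set in the earlier mutant JAK2 cell screen, cut at about 27% in these data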;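 note: plate controls were DMSO-treated cells for no effect and JAK Inhibitor I control wells for full effect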
# JAK2V617F conf – viability loss in Ba/F3 EpoR-JAK2V617F cells, confirmation, JAK2V617F inhibitor project, cell-based, luminescence, triplicate; inhibition, % at 5.6 µM; CellTiter-Glo luminescence; actives 66% (n = 580); shares compounds with Ba/F3 V617F tox; AID 1521, 2009;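 active = mean inhibition above the hit cutoff derived in the earlier primary screen, cut at about 25% in these data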;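 note: 0% = DMSO-treated cells and 100% = JAK inhibitor I control wells; higher means lower luminescence from reduced cell ATP and viability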
# The depositor's hits bear a star; ? = inconclusive; . = not tested or not shown.
SMILES,KLF5 inh,BaF3 parental,APP transl inh,aSyn UTR inh,Ba/F3 V617F tox,IEC-6 tox,BaF3 parental 2,JAK2V617F conf
Cc1ccccc1CS(=O)(=O)c1nnc([C@H](Cc2ccccc2)NC(=O)OC(C)(C)C)o1,7,2,70*,20,37*,4,2,95*
C=CCOc1c(Br)cc(CNc2ccc3[nH]c(=O)[nH]c3c2)cc1OCC,-1,8,3,3,32*,8,35*,74*
COc1ccccc1NC(=O)CSc1nnc(C2CCCCC2)n1-c1ccccc1,7,-2,.,21,30*,-3,-2,22
O=C(Cc1ccon1)c1ccc(O)cc1O,-33,.,.,4,.,3,.,.
COCCCN=C1NN=C(c2cc(C)n(Cc3ccco3)c2C)CS1,-4,0,94*,94*,79*,-1,78*,97*
COCCNC(=O)c1c[nH]c2ccc(S(=O)(=O)N3CCc4ccccc43)cc2c1=O,-1,13,3,?,67*,6,83*,86*
C/C(=N\NC(=O)C(=O)N/N=C(\C)c1cccc(O)c1)c1cccc(O)c1,-23,0,17,-3,-2,6,.,.
CCOC(=O)c1c(NC(=O)/C=C/C(=O)O)sc(C)c1-c1ccc(C(C)(C)C)cc1,-7,17,-5,-34,28*,0,16,43*
Cc1ccc(Cl)cc1N1CCN(C(=S)NCCc2ccccc2)CC1,-32,7,-14,-13,0,-3,.,.
N#Cc1ccsc1NC(=O)CCN1CCN(C(c2ccccc2)c2ccccc2)CC1,-3,.,.,9,.,3,.,.
COc1ccc(OC)c(NC(=O)c2nnn(Cc3ccccc3C)c2N)c1,32,20,-9,40,24*,7,37*,30*
COc1ccc(OCC(O)Cn2c(=N)n(CCN3CCCCC3)c3ccccc32)cc1 (stereo not given),-24,14,15,.,34*,1,0,20
FC(F)(F)c1n[nH]c(=S)n1/N=C/c1ccco1,6,0,11,9,35*,-4,-8,-10
CCc1nnc(NC(=O)CSC(=S)N2CCOCC2)s1,-7,.,.,3,.,4,.,.
Cc1ccc(O)c(NC(=O)C2CCCCC2)c1,-23,20,.,-27,25*,0,18,50*
C/C(=N\NC(=O)c1ccccn1)c1ccc(Cl)cc1,-126,2,.,-45,-3,3,.,.
COc1ccc2oc(C(=O)Nc3ccc(N4CCOCC4)cc3)c(C)c2c1,.,.,.,-44,.,.,.,.
Cc1ccc(S(=O)(=O)CCC(=O)Nc2nnc(-c3cccs3)o2)cc1,.,.,.,-17,.,.,.,.
Cc1ccccc1OCC(O)Cn1c(=N)n(Cc2ccccc2)c2ccccc21 (stereo not given),-15,17,.,113*,48*,6,21,53*
COCCn1c(SCC(=O)Nc2ccccc2OC)nnc1-c1ccco1,6,.,.,5,.,-6,.,.
CN1CCN(Cc2cc(COCc3ccccc3)c3cccnc3c2O)CC1,20,16,72*,99*,38*,5,5,29*
COC(=O)CSc1nnc(CCc2ccccc2)n1C,-15,.,.,-1,.,-3,.,.
COc1cccc(F)c1C(C[N+](=O)[O-])c1c(N)n(C)c(=O)n(C)c1=O (stereo not given),7,6,.,-19,63*,9,2,92*
CCOC(=O)Cn1nc(C)c(NC(=O)COc2ccc(C)c(C)c2)c1C,-47,-14,.,7,11,15,.,.
Cc1cc(/C=N/Nc2ccc([N+](=O)[O-])cn2)c(C)n1-c1ccccc1,-16,17,-8,-137,6,-7,.,.
SMILES,KLF5 inh,BaF3 parental,APP transl inh,aSyn UTR inh,Ba/F3 V617F tox,IEC-6 tox,BaF3 parental 2,JAK2V617F conf
COc1ccc(/C=C/C(=O)Nc2ccc(OC)nc2)cc1,-7,1,-4,-46,2,-6,.,.
Cc1cccc(NC(=O)NCCN2CCN(c3ccccc3)CC2)c1C,-4,.,.,13,.,3,.,.
Cc1cccc(C)c1NC(=O)CCCN1C(=O)C(c2ccccc2)Oc2cccnc21 (stereo not given),5,.,.,11,.,1,.,.
Cc1cc(S(=O)(=O)N2CCCCC2)c(C)s1,4,.,.,5,.,-4,.,.
Cc1cc2cc(CCNS(=O)(=O)c3ccc(F)cc3)c(=O)[nH]c2cc1C,-4,.,.,12,.,4,.,.
CC(C)N(Cc1nccn1C)C(=O)c1cc(COc2ccc(-n3cncn3)cc2)on1,-11,.,.,14,.,2,.,.
CCN(CC(=O)Nc1ccc2c(c1)OCCO2)C(=O)C(C)Oc1ccc(Cl)cc1 (stereo not given),.,.,.,-14,.,.,.,.
CC1(C)CC(=O)C(C=NCCN2CCN(C(=S)Nc3ccc(F)cc3)CC2)=C(O)C1,-3,5,0,-14,37*,6,23,40*
CNc1ccc(S(=O)(=O)NC)cc1[N+](=O)[O-],-15,7,2,-6,0,-1,.,.
CCOC(=O)CC(=O)c1sc2c(c1N)c(=O)[nH]c(=O)n2-c1ccc(OC)cc1,-18,.,.,0,.,6,.,.
COc1cc2c(cc1OC)-c1cc(N3CCCc4ccccc43)nc(=O)n1CC2,-14,15,12,29,30*,-2,15,61*
O=S1(=O)CCOC[C@H](c2ccccc2)N1Cc1cccc(Cl)c1,7,.,.,-2,.,-4,.,.
CC(C)Oc1ccc(CN=C(N)N=C(N)N)cc1Cl,-27,2,-7,14,30*,-9,40*,65*
CCOC(=O)[C@@H]1[C@H]2COc3ccccc3[C@@H]2N2C(=O)N(c3ccccc3)C(=O)[C@]12C,-13,.,.,0,.,2,.,.
COc1ccccc1S(=O)(=O)n1cc(Cc2ccccc2)c(N)n1,-23,1,0,.,100*,0,-7,-5
Cc1[nH]c(=O)nc2c1CCC2,-15,0,-20,-4,30*,2,-7,-10
CCOC(=O)N1CCN(c2c(F)cc3[nH]c(=S)[nH]c3c2Br)CC1,-27,12,15,13,28*,6,7,25*
NCC1CC2c3ccccc3C1c1ccccc12 (stereo not given),4,.,.,3,.,0,.,.
Cc1cc(NC(=S)N(Cc2cccc(Br)c2)CC2CCC(C(=O)O)CC2)ccc1Cl (stereo not given),2,25,-22,25,29*,2,27*,38*
